# PAFAH2 FP inh: PAFAH2 (human) inhibition | Q99487 | recombinant PAFAH2, FP-rhodamine activity probe, fluorescence polarization | inhibition, % at 3.39 µM | hit rate 0.99% among 340,000;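 active means inhibition above the mean over all tested compounds plus 3 SD, cut at about 30% in these data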;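 further: inhibitors block probe labeling of enzyme so polarization drops; 0% = enzyme with DMSO and 100% = wells lacking PAFAH2 protein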
# PAFAH1B3 inh: blocks human PAF acetylhydrolase 1B catalytic subunit 3. Q15102. recombinant PAFAH1B3, FP-rhodamine probe, fluorescence polarization. inhibition, % at 3.39 µM. hit rate 0.28% among 340,000. AID 492972;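 active means inhibition above the screen-wide average of all tested compounds plus 3 SD, cut at about 25% in these data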;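 further: 0% = enzyme with DMSO only and 100% = wells lacking PAFAH1B3 protein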
# Fam108B inh: blocks mouse Fam108B hydrolase in RBBP9 counter-screen | recombinant Fam108B, FP-Rh probe fluorescence polarization | inhibition, % at 9.51 µM | hit rate 0.33% among 300,000 | AID 1947;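 active means inhibition above the screen mean inhibition plus 3 SD, computed separately per campaign, cut at about 18% in these data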;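 further: inhibitors lower polarization as less probe binds the enzyme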
# PAFAH1B2 inh: inhibitors of human PAFAH1B2. recombinant PAFAH1B2, FP-rhodamine activity probe, fluorescence polarization. inhibition, % at 3.39 µM. hit rate 1.2% among 340,000. AID 492953;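 active means inhibition above the mean of all tested compounds plus 3 SD, cut at about 24% in these data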;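 further: 0% = enzyme with DMSO and 100% = wells lacking PAFAH1B2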
# pPAFAH inh: pPAFAH (human) enzyme inhibition | Q13093 | recombinant pPAFAH, FP-rhodamine probe fluorescence polarization | inhibition, % at 3.39 µM | hit rate 1.5% among 330,000 | AID 463082;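 active means inhibition above the mean inhibition across the screen plus 3 SD, cut at about 25% in these data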;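 further: inhibitors block binding of the rhodamine activity-based probe so polarization drops; 0% = enzyme with DMSO and 100% = wells lacking pPAFAH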
# Target sequence (Q13093 whole entry, looked up): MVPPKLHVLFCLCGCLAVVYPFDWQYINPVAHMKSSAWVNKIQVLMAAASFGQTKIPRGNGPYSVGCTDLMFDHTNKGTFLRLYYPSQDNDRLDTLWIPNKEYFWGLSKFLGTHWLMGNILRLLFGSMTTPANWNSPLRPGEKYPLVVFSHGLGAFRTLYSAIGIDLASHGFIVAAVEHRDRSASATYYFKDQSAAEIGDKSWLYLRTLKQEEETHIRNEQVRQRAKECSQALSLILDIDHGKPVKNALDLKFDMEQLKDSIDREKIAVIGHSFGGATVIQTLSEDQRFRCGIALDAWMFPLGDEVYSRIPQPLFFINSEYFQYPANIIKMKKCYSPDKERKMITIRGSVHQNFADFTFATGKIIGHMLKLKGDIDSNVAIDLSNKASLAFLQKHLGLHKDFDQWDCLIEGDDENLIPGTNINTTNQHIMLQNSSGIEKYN
# PME-1 inh: PME-1 (human) inhibition. Q9Y570. recombinant PME-1, FP-Rh probe fluorescence polarization. inhibition, % at 5.9 µM. hit rate 0.53% among 320,000. AID 2130;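 active means inhibition above the campaign mean of all compounds plus 3 SD, cut at about 26% in these data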;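 further: competitive labeling of PME-1 active site by serine hydrolase directed probe; 0% = PME-1 with DMSO and 100% = wells lacking PME-1 enzyme; inhibitors block probe labeling so polarization falls and inhibition rises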
# pPAFAH FP conf: pPAFAH (human) inhibition, confirmed; shares compounds with pPAFAH inh; recombinant pPAFAH, FP-Rh probe fluorescence polarization; inhibition, % at 3.39 µM; hit rate 72% among 2,300; AID 463230;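 active means mean inhibition of the triplicate above the hit cutoff set for the earlier primary screen, cut at about 25% in these data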;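 further: 0% = enzyme with DMSO and 100% = wells lacking pPAFAH enzyme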
# Starred values were filed as active, the others as inactive; . = no result shown. Rows were chosen to be rich in hits. Some 2.8% of all compounds tested hit in one or more screens of this group.
SMILES,PAFAH2 FP inh,PAFAH1B3 inh,Fam108B inh,PAFAH1B2 inh,pPAFAH inh,PME-1 inh,pPAFAH FP conf
CCCCOc1ccc(-c2cc(C(=O)NNC(=S)NCC)c3ccccc3n2)cc1,0,12,5,1,42*,1,51*
COc1ccc(-c2cc(=O)c3c(O)cc(O)cc3o2)cc1,1,13,-1,-2,4,-17,.
CC1CCN(C(=O)CN2c3cccc4cccc(c34)S2(=O)=O)CC1,-11,2,.,-2,0,-1,.
O=C(Nc1ccc(O)cc1)c1cc2n(n1)C(C(F)(F)F)CC(c1ccco1)N2 (centres undefined),-7,-4,0,-4,8,-1,.
Cc1noc(COc2ccccc2OCC(N)=O)n1,.,.,-2,.,0,-4,.
O=[N+]([O-])c1ccccc1NC(=S)N/N=C/c1ccc(O)c(O)c1,49*,24,12,5,59*,27*,64*
OCC(O)/C=N/Nc1nc(Nc2ccccc2)nc(Nc2ccccc2)n1 (centres undefined),1,0,9,-4,39*,-6,20
O=C(O)CN1C(=O)/C(=C\c2cc(Br)ccc2OCc2ccc(Cl)cc2Cl)SC1=S,33*,-1,-9,18,52*,3,67*
O=c1cc2oc3cc(O)c(O)cc3c(-c3ccccc3[N+](=O)[O-])c-2cc1O,57*,13,9,17,88*,-3,83*
Cc1ccc(OCC(=O)NN=C2C3CC4CC(C3)CC2C4)cc1,2,3,.,4,5,5,.
O=C(/C=C/c1ccc([N+](=O)[O-])cc1)OCC(=O)N1CCCC1,-5,-2,.,3,4,.,.
CNc1ccc(Br)cc(C(=O)/C=C/c2ccc(OC)cc2)c1=O,16,9,10,8,43*,13,13
COC(=O)c1cc2c(=O)c3ccccc3oc2nc1/C=C/N(C)C,1,8,.,5,.,.,.
N#Cc1c(Cl)nsc1NCCN1CCOCC1,3,-2,0,0,5,-12,.
COc1ccccc1-n1c(SCC(=O)Nc2ccccc2C)nc(O)cc1=O,2,4,0,2,81*,6,5
O=C(c1ccccc1Cl)N1N=C(c2cccs2)CC1c1cccc(O)c1 (centres undefined),-3,1,1,2,3,-1,.
COc1ccc(NC(=O)N2CCCC2C(=O)Nc2ccc(C)cc2C)cc1 (centres undefined),8,16,1,8,0,-7,.
CCCNc1c(F)c(F)c2c(C)c3ccccc3nc2c1F,20,12,11,6,35*,9,20
CC1(C)CC2CC(C)(CN2S(=O)(=O)c2ccccc2[N+](=O)[O-])C1 (centres undefined),4,6,.,12,2,.,.
C=C(C)CN(CC)c1nc(N)c2c(N)nc3c(c2c1C#N)CC(=O)N3C12CC3CC(CC(C3)C1)C2,13,11,2,5,16,7,.
COc1ccc(CNC(=O)C(c2ccco2)N(C(=O)CNS(=O)(=O)c2ccccc2)c2ccccc2C)cc1 (centres undefined),3,7,1,4,47*,-1,51*
CC(C)n1cc(/C=N/Nc2ccc(Cl)c(C(=O)O)c2)c2ccccc21,9,6,3,1,9,10,.
Cc1c(C(=O)OCC(=O)NC2CC2)oc2ccc(Br)cc12,9,-7,.,-1,.,.,.
Cc1ccc(NS(=O)(=O)c2ccc3[nH]c(=O)oc3c2)cc1Cl,4,7,.,10,48*,1,58*
Clc1ccc2c(c1)c1ccccc1n2CN1CCOCC1,9,5,-10,-1,11,-9,.
SMILES,PAFAH2 FP inh,PAFAH1B3 inh,Fam108B inh,PAFAH1B2 inh,pPAFAH inh,PME-1 inh,pPAFAH FP conf
Cc1ccccc1N/N=C/c1sc(=O)n(Cc2cccc(C(=O)O)c2)c1Cl,10,10,15,9,35*,16,25*
O=C1CCC/C1=C/Nc1ccc(Cl)cc1,-7,4,-1,-4,8,-1,.
COc1ccc(C(=O)NCCS(=O)(=O)N(C)C2CCCCC2)cc1,-2,2,5,2,-3,2,.
CCOC(=O)c1c(NC(=O)C2C3CCC(O3)C2C(=O)O)sc2c1CCCC2 (centres undefined),5,4,-4,2,2,-1,.
O=Cc1nc(-c2ccc(Cl)cc2)n2ccccc12,4,-5,1,-2,71*,-6,4
CCCCOc1ccc(Nc2cc(Cl)ccc2C(=O)O)cn1,9,12,-12,6,57*,-13,41*
Cc1ccc(N2C(=O)CC(Cc3cc(C)cc(C)c3)C2=O)cc1 (centres undefined),-6,0,3,3,50*,7,5
O=C(CSc1nnc(SCc2ccc(Cl)cc2)s1)N/N=C/c1c[nH]c2ccccc12,24,4,3,5,41*,-3,35*
CSc1ncccc1C(=O)N1CCCC(N2CCN(c3ccccc3F)CC2)C1 (centres undefined),-1,-2,2,-3,-1,12,.
O=C(O)c1nn(CC(=O)N2CCC(Cc3ccccc3)CC2)c(=O)c2ccccc12,6,8,-1,2,2,2,.
NC(=O)COc1ccc(C(=O)NCC2(N3CCOCC3)CCCCC2)cc1,4,11,.,6,0,3,.
Cc1cc(C)c(S(=O)(=O)N(C)CC(=O)N2CCCCC2)c(C)c1,7,0,-2,0,52*,4,0
O=C(CSc1ccc(Cl)cc1)Nc1ccccc1Oc1ccccc1,-7,9,0,9,7,-1,.
C=CCOc1ccc(C(c2c(C(=O)O)[nH]c3ccccc23)c2c(C(=O)O)[nH]c3ccccc23)cc1,55*,8,7,66*,44*,-3,30*
O=C(O)CCc1ccc(-c2ccc(Cl)cc2)n1Cc1ccco1,15,1,-1,13,35*,2,16
CCOc1ccc(-c2ccc(/C=C3/C(=N)N4C(C)=CSC4=NC3=O)o2)c([N+](=O)[O-])c1,18,4,-6,4,45*,13,37*
O=C(O)COc1ccc(/C=C2/SC(=S)N(Cc3ccccc3)C2=O)cc1,12,9,-4,4,54*,-9,19
CC(=O)Nc1c2c(nn1-c1ccc(F)cc1)CSC2,-2,12,4,11,0,6,.
CCCSc1nc(O)c(C2OC(=O)c3c2ccc(OC)c3OC)c(=O)n1C (centres undefined),1,0,3,0,-2,6,.
